Here are results for 26 compounds from PubChem BioAssay (NCATS).

Each structure is given as a SMILES string. “And” between values parts separate entries of the source, which are not always exact repeats. Equal entries are not always repeated. Results filed as inconclusive are left out. Values without a mark were called inactive. The source made the active and inactive calls. Calls follow the shape of the dose curve; as a rule, active = well fitted activation curve with a large enough effect; inconclusive = small, poorly fitted or top-dose-only effect; inactive = flat fitted curve, though single readings scatter.

The nature of the experiment: Cellular Toxicity (caspase-3) Hek293 (AID 664).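 Also: cells exposed to compound for 16 h at 37 °C before readout.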 As to conditions: HEK293 caspase-3 activation, DMSO = 0%, 100 µM tamoxifen = 100%; at 92.2 µM (top of the series). The text has this:
NIH Chemical Genomics Center [NCGC]
NIH Molecular Libraries Screening Centers Network [MLSCN]
National Institutes of Environmental Health Sciences [NIEHS]
National Toxicology Program [NTP]
We have developed a 1536-well cell-based assay for quantitative high throughput screening (qHTS) against a number of cell lines to determine in vitro caspase 3/7 of small molecules. This particular assay uses the Hek 293 cell line which is derived from human embryonic kidney cells.
NCGC Assay Protocol Summary:
The Caspase-Glo 3/7 assay (Promega) is a homogeneous method to measure caspase-3 and caspase-7 activities in cultured cells. The quantitation of caspase 3/7 activity is based on the cleavage of a peptide-aminoluciferin substrate. After caspase cleaves the substrate the free aminoluciferin is liberated and serves as the substrate of luciferase, which generates the light. The luminescent signal is proportional to amount of caspase 3/7 activity present.
Using the Caspase-Glo 3/7 assay, the amount of caspase 3/7 activity was measured in the Hek 293 cell line with complete culture medium following compound treatment for 16 hours. The assay was performed in opaque white 1536-well plates. In the screen, tamoxifen and doxorubicin were used as positive controls. Library compounds were measured for their ability to cause the activation of caspase 3/7 in the cell line, as reflected by an increase in luminescence signal, in a concentration-dependent manner. Data were normalized to the controls for basal activity (DMSO only) and 100% stimulation (100 uM tamoxifen). AC50 values were determined from concentration-response data modeled with the standard Hill equation.
qHTS protocol for caspase 3/7 assay in Hek 293 cells
[Step] [Parameter] [Value] [Description]
2. Time; 5 hr; 37 °C incubation
4. Controls; 23 nL; Tamoxifen 0.23 uM to 100 uM & Doxorubicin 7.0 pM to 100 uM
5. Time; 16 hr; 37 °C incubation
6. Reagent; 5 uL; Caspase-Glo 3/7 reagent
7. Time; 20 min; Room Temperature
8. Detection; Luminescence; Viewlux plate reader
Keywords: caspase 3/7, apoptosis, Hek 293 cell line, luminescence, NTPHTS, NTPHTS_NCGC, NIEHS, EPA, DSSTox, MLSMR, MLSCN, NIH Roadmap, qHTS, NCGC
Regarding `O=C=Nc1ccc(Cc2ccc(N=C=O)cc2)cc1`, the caspase-3 activation is -1.82%.
Regarding `Cc1cc(O)c(C(C)(C)C)cc1Sc1cc(C(C)(C)C)c(O)cc1C`, the caspase-3 activation is 230% (active).
Under `C=CC(=O)OCCOCCOC(=O)C=C` stands 5.92%; under `Cc1cc(Nc2ccc(O)cc2)ccc1N`, -8.9%.
On to `CN(C)c1ccc(C2(c3ccc(N(C)C)cc3)OC(=O)c3cc(N(C)C)ccc32)cc1`, for which the caspase-3 activation was -1.05%.
Under `Oc1ccc2cc(SSc3ccc4cc(O)ccc4c3)ccc2c1` stands 15.1%; under `C=CC(=O)OCC(CO)(COC(=O)C=C)COC(=O)C=C`, -6.03%; under `CCCCCC/C(C=O)=C\c1ccccc1`, 2.43%.
Take `c1cc(OCC2CO2)cc(OCC2CO2)c1` (stereo unspecified): the caspase-3 activation was 8.84%.
Under `C=C(C)c1ccccc1` stands 0.697%; under `O=C1OC2(c3cc(Br)c(O)c(Br)c3Oc3c2cc(Br)c(O)c3Br)c2c(Cl)c(Cl)c(Cl)c(Cl)c21`, -0.811%; under `O=C(OCC(COC(=O)c1ccccc1)(COC(=O)c1ccccc1)COC(=O)c1ccccc1)c1ccccc1`, 2.36%.
For `CO[C@H]1/C=C/O[C@@]2(C)Oc3c(C)c(O)c4c(O)c(c5c(c4c3C2=O)NC2(CCN(CC(C)C)CC2)N=5)=NC(=O)/C(C)=C\C=C\[C@H](C)[C@H](O)[C@@H](C)[C@@H](O)[C@@H](C)[C@H](OC(C)=O)[C@@H]1C` the value was -2.49%; for `c1ccc2c(c1)ccc1cc3c(ccc4ccccc43)cc12`, -3.42%; for `Cc1ccc(S(=O)(=O)Oc2ccc(N=Nc3ccc(-c4ccc(N=Nc5c(O)ccc6cc(S(=O)(=O)O)cc(S(=O)(=O)O)c56)c(C)c4)cc3C)cc2)cc1`, -1.72%.
For `ClC1=C(Cl)C(Cl)(Cl)C(Cl)=C1Cl` the value was 131% (active); for `Nc1ccc2cc3ccccc3cc2c1`, -0.457%; for `O=[N+]([O-])c1cc([N+](=O)[O-])c2ccc(S(=O)(=O)O)cc2c1O`, 1.41%.
For `O=Cc1ccc(Cl)c(Cl)c1`, the caspase-3 activation is 1.45%.
Under `CCC(C)Nc1ccc(NC(C)CC)cc1` (stereo unspecified) stands -12.1%; under `O=C1OC(O)C(C(Cl)Cl)=C1Cl` (stereo unspecified), 0.823%; under `CNc1ccc(O)cc1`, -11.1%.
For `O=C(/C=C/c1ccc(O)c(O)c1)OC1C[C@](O)(C(=O)O)C[C@@H](O)[C@H]1O` (stereo partly specified) the value was 0.862% and -1.58%.
For `Cc1cccc(O)c1C` the value was 0.349%; for `c1ccc2c(c1)-c1cccc3c1c-2cc1ccccc13`, -2.54%; for `CN1[C@H]2CC(OC(=O)[C@H](CO)c3ccccc3)C[C@H]1[C@H]1O[C@H]12` (stereo partly specified), -1.68% and 4.08%.
